# Only some compounds are listed: those with a hit (about 2.5% of all), similar ones and a draw of the others.
# MCL1-BIM inh – inhibitors of MCL1 binding to BIM-BH3, primary screen, biochemical, fluorescence polarization. GST-MCL1 / FITC-Bim-BH3 fluorescence polarization. AID 2057, 2009. hit rate 0.68% among 320,000. Induced myeloid leukemia cell differentiation protein Mcl-1 (Homo sapiens), Q07820. inhibition, % at 10.9 µM;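 active = inhibition above the mean inhibition of all tested compounds plus 3 SD, set per campaign, cut at about 40% in these data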;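 also: 0% = DMSO wells and 100% = unlabeled Bim-BH3 peptide control; higher means more loss of mP so more displacement of Bim peptide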
# Target sequence (Q07820 whole entry, looked up): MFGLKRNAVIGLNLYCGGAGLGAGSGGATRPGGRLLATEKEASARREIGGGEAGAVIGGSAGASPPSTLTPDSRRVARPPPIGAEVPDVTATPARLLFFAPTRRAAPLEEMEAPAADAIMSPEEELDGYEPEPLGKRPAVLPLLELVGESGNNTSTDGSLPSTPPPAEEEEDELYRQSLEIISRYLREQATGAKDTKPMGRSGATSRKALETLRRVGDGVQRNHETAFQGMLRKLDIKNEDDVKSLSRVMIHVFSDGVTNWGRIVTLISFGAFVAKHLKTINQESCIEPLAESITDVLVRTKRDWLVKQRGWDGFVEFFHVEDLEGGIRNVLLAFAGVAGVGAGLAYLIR
# 14-3-3 Bad PPI – inhibitors of 14-3-3 zeta/Bad binding, primary screen, biochemical, TR-FRET, bovine 14-3-3 zeta; inhibition, % at 21.7 µM; AID 781, 2007; TR-FRET 14-3-3zeta/Dy647-pBad peptide displacement, 1 h; hit rate 0.71% among 220,000; 14-3-3 protein zeta/delta (Bos taurus), P63103;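 active = inhibition above about 70%, limit read from the data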;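 also: 0% = full 14-3-3 plus peptide FRET controls and 100% = background without 14-3-3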
# Target sequence (P63103 whole entry, looked up): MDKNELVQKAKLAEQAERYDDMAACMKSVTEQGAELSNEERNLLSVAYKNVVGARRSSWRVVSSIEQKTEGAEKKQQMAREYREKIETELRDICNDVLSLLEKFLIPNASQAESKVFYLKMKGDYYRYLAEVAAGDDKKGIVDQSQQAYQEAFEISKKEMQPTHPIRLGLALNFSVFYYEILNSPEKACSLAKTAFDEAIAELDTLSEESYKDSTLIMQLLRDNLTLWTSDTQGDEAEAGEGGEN
# Mcl1-Noxa inh – Mcl-1/Noxa binding inhibitors, primary screen, biochemical, TR-FRET, 1536-well; Induced myeloid leukemia cell differentiation protein Mcl-1 (Homo sapiens), Q07820; TR-FRET Mcl-1/Noxa peptide binding, 2 h; inhibition, % at 21.7 µM; hit rate 1.5% among 220,000; AID 1022, 2008;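 active = compounds that cut the protein-peptide binding signal by more than 50% relative to plate controls in a single-dose test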;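 also: His-tagged Mcl-1 with rhodamine Noxa BH3 peptide and terbium anti-His antibody; 0% = Mcl-1 plus Noxa peptide wells and 100% = peptide-only wells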
# Bim-Mcl-1 – inhibitors of Bim peptide binding to Mcl-1, primary screen, biochemical, bead-based flow cytometry, multiplex; Induced myeloid leukemia cell differentiation protein Mcl-1 (Homo sapiens), Q07820; inhibition, % at 10 µM; Bim peptide-Mcl-1 binding; hit rate 0.1% among 190,000; AID 1009, 2008; in the data active = inhibition above about 40%;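 also: 0% = no compound tracer wells and 100% = peptide blocker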
# Mcl1 Bid PPI – Mcl-1/Bid binding inhibitors, primary screen, biochemical, TR-FRET, 1536-well; Induced myeloid leukemia cell differentiation protein Mcl-1 (Homo sapiens), Q07820; TR-FRET Mcl-1/Bid-Dy647 peptide binding; inhibition, % at 21.7 µM; hit rate 0.97% among 220,000; AID 1021, 2008;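 active = compounds that cut the binding signal by more than half at the single screening dose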;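 also: His-tagged Mcl-1 with europium anti-His antibody binding Bid BH3 peptide; 0% = Mcl-1 plus peptide wells and 100% = peptide-only wells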
# * hit, by the source's call; nt = not tested or not shown; [ ] = remark or other dose.
SMILES,MCL1-BIM inh,14-3-3 Bad PPI,Mcl1-Noxa inh,Bim-Mcl-1,Mcl1 Bid PPI
COc1cc(C=C(c2nc3ccccc3s2)c2nc3ccccc3s2)ccc1O,43*,-5,24,-1,-4
O=C(c1cccc(F)c1)N1CCN(CC2CC3C=CC2C3)CC1 (stereo not given),0,49,8,-1,29
O=C(Nc1nc(-c2cccc3ccccc23)cs1)c1ccc2c(c1)S(=O)(=O)c1ccccc1C2=O,3,15,62*,0,28
CCN(CC)c1ccc(Nc2nc(-c3cccnc3)cs2)cc1,8,nt,nt,nt,nt
Cc1nnc(-c2ccco2)c2cn(-c3cccc(Br)c3)nc12,0,-10,33,-6,-44
COc1ccc(CCNC(=O)C(=O)NCC2OCCN2S(=O)(=O)c2cc(F)ccc2F)cc1 (stereo not given),5,nt,nt,nt,nt
COc1ccc(-c2nc(C#N)c(NCCCN(C)C)o2)cc1OC,2,-2,14,-1,-31
Cc1ccccc1C(=O)Oc1ccc(Cl)cc1C(=S)N1CCOCC1,5,nt,nt,nt,nt
Cc1cccc(N2C(S)=C(C#N)C(=O)NC2c2cccs2)c1 (stereo not given),-4,16,3,28,-54
CC(C)(C)n1nnnc1C(c1cccnc1)N1CCN(C2CCCCC2)CC1 (stereo not given),3,-3,-10,-1,-10
CN(C(=O)CSc1ncnc2sccc12)C1CCS(=O)(=O)C1 (stereo not given),4,nt,nt,nt,nt
CC(C)CNC(=O)NC(=O)CSc1nc2ccccc2n1CC(C)C,-3,-6,6,-1,-25
Cc1ccc2nc(C)cc(Nc3ccc([N+](=O)[O-])cc3)c2c1,2,77*,49,-2,49
O=C(O)c1ccccc1N/N=C/C1=C(N2CCOCC2)C(=C\c2ccccc2)/CC1,12,7,63*,nt,-42
COc1cc(C(c2nnnn2C2CCCC2)N2CCc3ccccc3C2)ccc1O (stereo not given),11,61,77*,0,9
O=[N+]([O-])c1nn(-c2ccc3c(c2)OCCO3)n(O)c1=NCc1ccc(F)cc1,16,-10,12,1,-14
O=C(Cn1c2ccc(F)cc2c2nc3n(c(=O)c21)CCS3)Nc1ccccc1C(F)(F)F,-10,81*,-43,-1,32
Cc1ccc(S(=O)(=O)NCCC(=O)N2CCCCCCC2)cc1,3,nt,nt,nt,nt
Cc1cccn2c(=O)c3cc(C(=O)NCc4cccnc4)c(=N)n(C(C)C)c3nc12,14,-1,6,2,-58
CC(=O)Nc1sc(N/N=C\c2ccccc2Cl)nc1-c1cccs1,9,12,61*,-2,7
COc1ccc(NC(=O)c2cc(OC)c(OC)c(OC)c2)cc1S(=O)(=O)N1CCCCC1,5,-11,3,-1,38
COc1ccccc1NC(=S)N(Cc1ccco1)Cc1cc2cc(C)c(C)cc2[nH]c1=O,9,-14,-5,-3,-43
COC(=O)C1CCN(C(=O)c2ccc3nc(-c4cccc(OC)c4)oc3c2)CC1,-6,nt,nt,nt,nt
COc1ccc(C(=O)/C=C/C(=O)N(CC(=O)NCCC(C)C)Cc2cccs2)c(O)c1,nt,2,66*,-5,9
Cc1ccnc(N2C(=O)C3C4CC(C(Br)C4Br)C3C2=O)c1 (stereo not given),4,-2,-10,3,-14
SMILES,MCL1-BIM inh,14-3-3 Bad PPI,Mcl1-Noxa inh,Bim-Mcl-1,Mcl1 Bid PPI
CC(C)c1nnc(N2C(=O)C(O)=C(C(=O)c3cccs3)C2c2ccccc2)s1 (stereo not given),nt,5,11,-4,-31
O=C(CSc1ccccc1)NCC(c1ccco1)N1CCCCC1 (stereo not given),-4,nt,nt,nt,nt
CCCCCCOC(=O)C(C#N)c1nc2ccccc2nc1N1CCN(C)CC1 (stereo not given),18,-18,53*,-1,-14
O=C(CCCN1C(=O)/C(=C/c2ccc3c(c2)OCO3)SC1=S)Nc1ccc(C(=O)O)cc1,-35,nt,nt,nt,nt
CCC(Sc1nc2ccccc2c2nc3ccccc3n12)C(=O)NCc1ccco1 (stereo not given),6,78*,5,-1,-16
CC(Oc1ccccc1F)C(=O)NCCN1CCCCC1 (stereo not given),2,4,-4,2,59*
COc1ccccc1OC1=NS(=O)(=O)c2ccccc21,0,85*,13,2,13
CCOC(=O)c1c(C)oc2c1c(CN1CCN(C(=O)OCC)CC1)c(O)c1ccccc12,22,-5,98*,-8,62*
O=[N+]([O-])c1ccc(-c2nn(-c3ccccc3)cc2/C=N/n2c(-c3ccncc3)n[nH]c2=S)cc1,-10,10,52*,nt,-60
CCN(CC)C(=O)c1c(C)[nH]c(=S)c(C#N)c1-c1ccco1,8,-17,59*,-1,-83
COC(=O)C1=C(C)OC(N)=C(C#N)C1c1ccco1 (stereo not given),9,-3,-1,-1,-21
O=C1OCCN1C(=O)[C@H]1[C@H](c2ccc(F)cc2)C(c2ccc(F)cc2)=NN1c1ccc(Br)cc1,-2,2,-98,-2,-6
COc1ccc(C(=O)N=c2c(C#N)cc3c(=O)n4cccc(C)c4nc3n2Cc2ccco2)cc1,nt,-8,77*,-3,20
Cc1cc(=O)[nH]c(N/N=C/C2=C(N3CCOCC3)C(=C\c3ccc(Cl)cc3)/CC2)n1,-10,17,56*,-3,32
O=c1cc(CO)oc(C(Nc2ccccn2)c2ccc(C(F)(F)F)cc2)c1O (stereo not given),24,-2,37,-2,18
COc1ccc(S(=O)(=O)N=C2C=C(C)C(=O)C(C)=C2)cc1,2,72*,36,0,-64
Oc1ccc(N=Cc2ccc(O)c(O)c2)cc1,28,86*[fluorescence artefact?],67*,9,-13
Cn1ncc(Cl)c1C(=O)Nc1cccc(Cl)c1,21,15,52*,-1,4
CCCCN(C)C(=O)c1cc2cc3ccc(OC)cc3nc2s1,1,84*[fluorescence artefact?],-7,-3,-10
O=C(Nc1ccc(O)c(-c2nc3ccccc3s2)c1)c1cc(=O)c2ccccc2o1,-5,76*,51*,-7,52*
NC(=O)Cn1c(O)c(N=NC(=O)CNC(=O)/C=C/c2ccccc2)c2ccccc21,6,nt,nt,nt,nt
CCOC(=O)C1(Cc2cccc(OC)c2)CCN(Cc2cccc(OC)c2OC)CC1,5,-3,5,78*,-25
c1ccc2c(NCC3CCCO3)nc(N3CCOCC3)nc2c1 (stereo not given),4,27,19,0,2
COc1ccc(N2CC(C(=O)Nc3ccc(S(=O)(=O)Nc4nccs4)cc3)CC2=O)cc1 (stereo not given),-5,-3,14,0,1
Cc1ccc(/C=C2/NC(=O)N(Cc3ccccc3F)C2=O)o1,27,-5,-17,-8,26
CCCCC1=CC2=C(c3ccco3)C(=O)C(C)(OC(=O)c3ccc(OC)cc3)C(=O)C2=CN1CCOC (stereo not given),23,-1,3,nt,-133
CCOc1ccc(C(C)=O)cc1N1C(=O)C2C3C=CC(O3)C2C1=O (stereo not given),-3,2,63*,0,8
COc1ccc(NC(=S)NC(=O)/C=C/c2ccco2)cc1,1,-4,20,-1,-16

# Source: PubChem
